RE007 growth inh: qHTS Assay for Inhibitors of the HIV-1 protein Vpr | S. pombe RE007 Vpr strain, BacTiter-Glo ATP luminescence, 24 h | Potency, µM (top dose mostly 92.2 µM), actives largely listed as inhibitors | 0.21% of 360,000 active | AID 651644, 2012; active means well fitted falling curve with a large enough effect; inconclusive means small, poorly fitted or top-dose-only effect; inactive means no such curve, though single readings can be large or run the other way; further: nearly all actives have a fitted effect of over 50% in size
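Fission yeast strain RE007, carrying one chromosomally integrated HIV-1 vpr copy, was seeded at OD 0.01 in PMG+AL medium with 23 nL pinned compound. After 24 h at 30 °C and 99% humidity, viability was read by BacTiter-Glo luminescence.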
Shiga toxin inh: A qHTS for Small Molecule Inhibitors of Shiga Toxin. Vero cells, Shiga toxin protein synthesis inhibition reporter. inhibition, % at 38.7 µM. 9.2% of 290,000 active; in the data active means inhibition mostly above about 28%, no sharp cut-off; inactive means mostly below about 43%
Cycloheximide cs: Cycloheximide Counterscreen for Small Molecule Inhibitors of Shiga Toxin; cell reporter, cycloheximide protein synthesis inhibition counterscreen; max response, %; 12% of 300,000 active; in the data active means max response mostly above about 13%, no sharp cut-off; inactive means mostly below about 14%; further: read at 38.3 µM for the half of the compounds with a filed dose
Tb PYK inh: qHTS of Trypanosoma Brucei Inhibitors. pyruvate kinase (Trypanosoma brucei), Q57TT1. TbPYK enzyme, Kinase-Glo Plus ATP luminescence, 45 min. Potency, µM (highest dose often 76.8 µM), usual class: inhibitors. 0.12% of 410,000 active. AID 624173, 2012; further: nearly all actives have a fitted effect of over 50% in size
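Quantitative HTS: titrated library compounds versus trypanosomal pyruvate kinase in TEA buffer (pH 7.2) containing KCl, MgCl2, BSA and Tween-20. Reactions were initiated with ADP, 130 uM final. Kinase-Glo Plus luminescence was read after 45 min at RT.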
Giardia FBPA inh: qHTS Assay for Inhibitors of Fructose-1,6-bisphosphate Aldolase from Giardia Lamblia. A8B2U2. purified Giardia FBPA. Potency, µM (doses to about 59.6 µM), actives largely listed as inhibitors. 0.71% of 290,000 active. AID 2451, 2010; further: nearly all actives have a fitted effect of over 55% in size
Target sequence (A8B2U2 whole entry, looked up): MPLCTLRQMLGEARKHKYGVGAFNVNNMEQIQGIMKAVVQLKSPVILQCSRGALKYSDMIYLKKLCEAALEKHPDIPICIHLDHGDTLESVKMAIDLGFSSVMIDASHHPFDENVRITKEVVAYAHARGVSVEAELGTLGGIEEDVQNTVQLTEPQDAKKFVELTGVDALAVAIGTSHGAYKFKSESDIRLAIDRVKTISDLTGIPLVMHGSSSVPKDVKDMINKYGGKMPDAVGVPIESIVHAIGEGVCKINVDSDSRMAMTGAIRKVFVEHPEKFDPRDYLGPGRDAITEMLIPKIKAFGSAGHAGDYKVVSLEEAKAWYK
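Giardia FBPA (40 nM reagent) was preincubated 10 min at RT with compound (up to 57.5 uM final), then substrate plus GAPDH/TPI/NAD/arsenate coupling system with diaphorase/resazurin was added; resorufin fluorescence (525/598 nm) was read after 20 min.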
LmPK inh: qHTS Assay for Inhibitors of Leishmania Mexicana Pyruvate Kinase (LmPK); purified LmPK, Kinase-Glo ATP luminescence, 1 h; 0.37% of 290,000 active; Q27686; AID 1721, 2009; Potency, µM (top dose mostly 57.5 µM), usual class: inhibitors
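Purified LmPK (0.1 nM) with 0.5 mM PEP and 0.1 mM ADP in imidazole buffer pH 7.2 with MgCl2/KCl, 1 h at room temperature. ATP formed was read by luciferase luminescence and normalized to no-enzyme and uninhibited controls.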
Large screens that a line does not name were inactive. Many of the other results were omitted from the sample, so hits are more common in it than they were. Unless noted, the call rests on the fitted dose curve; in most records, active means well fitted curve in the direction sought with a large enough effect; inconclusive means small, poorly fitted or top-dose-only effect, or another doubt; inactive means no such curve, though single readings can be large; an effect the other way counts as inactive or inconclusive.

COC(=O)c1cccc(CSC(=S)N2CCCC2)c1	Cycloheximide cs 30
Cn1ncc(N)c1C(=O)Nc1cccc(C(F)(F)F)c1	none
O=C(c1ccccn1)c1cc2ccccc2n1S(=O)(=O)c1ccccc1	Shiga toxin inh 43, Cycloheximide cs 26
Clc1cc(Cl)c2nc(N3CCCCC3)sc2c1	RE007 growth inh inconclusive, Shiga toxin inh 72.5, Cycloheximide cs 34.5
CC(C)=CC(=O)Nc1ccc(OCc2ccccc2)cc1	Shiga toxin inh 126, Cycloheximide cs 53
O=C(Nc1cccnc1)c1cnn2cccnc12	none
Cc1ccc2oc(=O)n(CCCOc3ccccc3)c2c1	Shiga toxin inh 104, Cycloheximide cs 35
Cc1ccc(CSc2nnc(C(F)(F)F)n2Cc2ccc(F)cc2)cc1	Cycloheximide cs 16.0
CCCCn1c(=O)c2[nH]c(C34CC5CC(CC3C5)C4)nc2n(CCCO)c1=O	none (no result: RE007 growth inh, Tb PYK inh, LmPK inh)
Cc1ccc(C)c(N2CCN(CCCNC(=O)c3ccc4nc(C(C)C)oc4c3)CC2)c1	none (no result: RE007 growth inh, Shiga toxin inh, Cycloheximide cs, Giardia FBPA inh, LmPK inh)
CCOC(=O)/C(=N\Nc1ccccc1[N+](=O)[O-])c1csc(N)n1	Cycloheximide cs 21.4
O=C(Cc1ccccc1)Nc1ccc(N2CCCC2)cc1	none
Nc1ccccc1C(=O)NN=Cc1cccc([N+](=O)[O-])c1	none (no result: Shiga toxin inh, Cycloheximide cs, Giardia FBPA inh, LmPK inh)
Cc1cc(C)cc(-n2c(SCC(=O)N3CCCCCC3)nc3c([nH]c4ccccc43)c2=O)c1	none (no result: RE007 growth inh, Shiga toxin inh, Cycloheximide cs, Giardia FBPA inh, LmPK inh)
C(=Nc1ccc(N2CCOCC2)cc1)c1c[nH]c2ccccc12	Shiga toxin inh 89, Cycloheximide cs 42, Giardia FBPA inh inconclusive
CC(C)(C)c1cc(NC(=O)Nc2ccc(-c3cn4c(n3)sc3cc(OCCN5CCOCC5)ccc34)cc2)no1	none (no result: RE007 growth inh, Shiga toxin inh, Cycloheximide cs, Giardia FBPA inh, LmPK inh)
COc1ccc2c(c1)CCc1c(C(=O)N3CCOCC3)noc1-2	Shiga toxin inh 74, Cycloheximide cs 31
CCn1c(-c2ccc3[nH]c(C)c(C)c3c2)n[nH]c1=S	Tb PYK inh inconclusive, LmPK inh 28µM
COc1ccccc1NC(=O)c1cc(=O)c2ccc(C)c(C)c2o1	none (no result: RE007 growth inh, Shiga toxin inh, Cycloheximide cs, Giardia FBPA inh, LmPK inh)
C/C(=N\NC(=O)c1ccc(Cl)cc1)c1cccs1	Shiga toxin inh 57, Cycloheximide cs 19, LmPK inh inconclusive
c1ccc(-c2cc(N3CCCCCC3)n[nH]2)cc1	Shiga toxin inh 151, Cycloheximide cs 48, Tb PYK inh inconclusive
O=C(CN1CCOCC1)N/N=C/c1ccc(C(=O)O)cc1	Shiga toxin inh 85, Cycloheximide cs 53
COc1ccc(C(CNC(=O)COc2ccc(Cl)c(C)c2)N2CCOCC2)cc1 (stereo not given)	none (no result: RE007 growth inh, Shiga toxin inh, Cycloheximide cs, Giardia FBPA inh, LmPK inh)
CC(=O)c1cccc(NC(=S)NC(=O)c2ccc(Cl)cc2)c1	Shiga toxin inh 65, Cycloheximide cs 63
Cc1ccc2oc(=O)n(CCCOc3ccccc3C)c2c1	Shiga toxin inh 45, Cycloheximide cs 16
O=C(CCN1CCCCC1)c1ccc2c(c1)OCCO2	none
Cc1cc2c(nc1C)CCCN2C[C@H](C)O/N=C\[C@@H](C)[C@H](OCc1ccccc1)C(C)C	none (no result: RE007 growth inh, Shiga toxin inh, Cycloheximide cs, Tb PYK inh, LmPK inh)
CCN(CCCNC(=O)c1ccc(Sc2ccc(F)cc2)c(NC(C)=O)c1)c1ccccc1	none (no result: RE007 growth inh, Shiga toxin inh, Cycloheximide cs, Giardia FBPA inh, LmPK inh)
Cc1ccc(SCc2nc(N)nc(Nc3ccccc3C)n2)c(C)c1	Shiga toxin inh 47
COc1ccc(-c2noc(-c3ccc(NC(C)c4ccccc4)c([N+](=O)[O-])c3)n2)cc1OC (stereo not given)	none (no result: RE007 growth inh, Shiga toxin inh, Cycloheximide cs, Giardia FBPA inh, LmPK inh)
CCCOC1CCCN(C(=O)c2ccc(OC3CCN(C(=O)COC)CC3)cc2)C1 (stereo not given)	none (no result: Giardia FBPA inh)
CCCCc1cc(=O)oc2cc(C)cc(OCC(=O)Nc3ccccn3)c12	Shiga toxin inh 60.8, Cycloheximide cs 21.1
Nc1ccc(Cc2ccc(N)c(O)c2)cc1O	Shiga toxin inh 43, Giardia FBPA inh inconclusive
CCCN(CC1CC1)C(=O)CCc1nnc(C(OC)c2ccccc2)o1 (stereo not given)	Shiga toxin inh 46
O=C(Nc1cc(N2CCCCC2)ncn1)c1ccccc1	Shiga toxin inh 54, Cycloheximide cs 29
O=C(Nc1ccc(OCc2ccccc2)cc1)c1cccnc1	Shiga toxin inh 41, Cycloheximide cs 20
O=C(c1cc(-c2ccc(O)cc2)on1)N1CCCCCC1	Shiga toxin inh 60.8, Cycloheximide cs 33.9
CCCCNC(=O)c1cc2cccc([N+](=O)[O-])c2[nH]1	Cycloheximide cs 22
